Data published in PubChem BioAssay (Tox21).
Inconclusive results are not listed. The source made the active and inactive calls. Unless noted, calls follow the shape of the dose curve; as a rule, active = well fitted curve in the direction sought with a large enough effect in the repeat runs; inconclusive = weak or mixed curves; inactive = no such curve, though single readings can be large; an effect the other way counts as inactive or inconclusive.

What was measured:
[1] = qHTS assay to identify small molecule agonists of the progesterone receptor (PR) signaling pathway - cell viability counter screen (AID 1346799; calls by dose curve; also: nearly all actives have a fitted effect of over 45% in size; also: potency is read from the fitted curve at half-maximal effect)
Outline: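 Viability was scored by ATP luminescence (CellTiter-Glo, 30 min, room temperature) in the same wells used for the reporter readout, after 16 hr compound exposure of PR-UAS-bla HEK293T cells.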

[2] = qHTS assay to identify small molecule antagonists of the TGF-beta/Smad signaling pathway - cell viability counter screen (AID 1346824); also: nearly all actives have a fitted effect of over 50% in size
Outline: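 Cytotoxicity counter-screen run in the same wells as the beta-lactamase Smad reporter read: CellTiter-Glo luminescence after 30 min at room temperature. HEK 293T SBE-bla cells had 5 hr compound exposure at 37 C with TGF-beta1 (0.25 ng/mL stock).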

[3] = qHTS assay to identify small molecule agonists of the TGF-beta/Smad signaling pathway (AID 1346859; active = well fitted activation curve with a large enough effect in the signal ratio in the repeat runs, not every such curve was filed as active; the % refers to the signal ratio; also: series mostly up to about 77 µM)
Outline: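 Dual-wavelength fluorescence (460/530 nm emission) quantified beta-lactamase expression under the Smad binding element in HEK 293T cells following 5 hr compound treatment at 37 C.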

[4] = target: Thyrotropin-releasing hormone receptor (Homo sapiens) (UniProt P34981); experiment: qHTS assay to identify small molecule antagonists of the thyrotropin-releasing hormone receptor (TRHR) signaling pathway (AID 1346877; active = well fitted inhibition curve with a large enough effect in the repeat runs, not every such curve was filed as active; also: series mostly up to about 51 µM)
Outline: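 TRHR-expressing HEK293 cells were seeded, cultured 18 h at 37 °C, then loaded with calcium dye for 2 h. Compounds were pre-incubated 5 min at room temperature before 1 nM TRH (final) was added, and kinetic fluorescence was recorded for 3 min.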

[5] = target: Thyrotropin-releasing hormone receptor (Homo sapiens) (UniProt P34981); experiment: qHTS assay to identify small molecule agonists of the thyrotropin-releasing hormone receptor (TRHR) signaling pathway (AID 1346891; calls by dose curve; also: series mostly up to about 58 µM)
Outline: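 Kinetic fluorescence (3 min, 1 s intervals) reported intracellular calcium after compound transfer onto TRHR-Hek293 cells pre-loaded with dye for 2 h at 37 °C.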

[6] = Human pregnane X receptor (PXR) small molecule agonists, qHTS cell viability counter screen (AID 1346977); also: nearly all actives have a fitted effect of over 50% in size; also: potency is read from the fitted curve at half-maximal effect
Outline: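 HepG2 cells stably carrying the PXR-Luc reporter are cultured with 5% charcoal-stripped FBS and treated with compounds for 24hr. CellTiter-Fluor is added at 23hr and fluorescence is read after 1hr.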

[7] = Caspase-3/7 induction in HepG2 cells by small molecules, qHTS assay (AID 1346978); also: nearly all actives have a fitted effect of over 15% in size; also: potency is read from the fitted curve at half-maximal effect
Outline: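 Caspase-3/7 induction was measured by Caspase-Glo 3/7 luminescence (30 min, room temperature) after a 17 hr compound exposure of wild-type HepG2 cells seeded at 2,000 per well and pre-incubated 5 hr.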

[8] = Caspase-3/7 induction in CHO-K1 cells by small molecules, qHTS assay (AID 1346980); also: nearly all actives have a fitted effect of over 15% in size; also: potency is read from the fitted curve at half-maximal effect
Outline: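 Luminescent Caspase-Glo 3/7 read (30min, room temperature) quantified apoptosis induction. Cells were wild-type CHO-K1, treated with compound for 17hr at 37 C and 5% CO2.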

[9] = Caspase-3/7 induction in HepG2 cells by small molecules, qHTS cell viability counter screen (AID 1346981); also: nearly all actives have a fitted effect of over 30% in size; also: potency is read from the fitted curve at half-maximal effect; as to activity change, negative = cytotoxicity: series mostly up to about 92 µM
Outline: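 Wild-type HepG2 cells (2,000/well) were allowed to settle for 5 hr at 37 C, 5% CO2, then dosed with compounds in DMSO by pin transfer. After 16 hr at 37 C, CellTiter-Fluor was added and fluorescence read 1 hr later.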

[10] = target: Nuclear receptor subfamily 1 group I member 2 (Homo sapiens) (UniProt O75469); experiment: Human pregnane X receptor (PXR) small molecule agonists, qHTS assay (AID 1346982); also: nearly all actives have a fitted effect of over 35% in size; also: potency is read from the fitted curve at half-maximal effect
Outline: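 PXR-Luc HepG2 cells (CYP3A4 promoter-driven luciferase) were seeded in medium with 5% charcoal-stripped FBS, left 5 hr at 37 C, then exposed to compounds in DMSO for 24 hr. Luminescence was read after ONE-Glo addition.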

[11] = target: Cytochrome P450 2D6 (Homo sapiens) (UniProt P10635); experiment: Cytochrome P450 Family 2 Subfamily D Member 6 (CYP2D6) small molecule antagonists: luciferase reporter qHTS assay (AID 1671196); also: nearly all actives have a fitted effect of over 50% in size; also: potency is read from the fitted curve at half-maximal effect; as to activity change, negative = inhibition: series mostly up to about 120 µM
Outline: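 CYP2D6 enzyme–substrate mix was held with compound for 10 min at room temperature, then NADPH regeneration solution was added and the reaction ran 1 h at room temperature. Luciferin product was detected by luminescence after 20 min with detection reagent.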

[12] = target: Cytochrome P450 1A2 (Homo sapiens) (UniProt P05177); experiment: Cytochrome P450 Family 1 Subfamily A Member 2 (CYP1A2) small molecule antagonists: luciferase reporter qHTS assay (AID 1671199); also: nearly all actives have a fitted effect of over 50% in size; also: potency is read from the fitted curve at half-maximal effect; as to activity change, negative = inhibition: series mostly up to about 120 µM
Outline: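 Human CYP1A2 activity measured with a P450-Glo proluciferin substrate; compounds in DMSO preincubated 10 min at room temperature with enzyme-substrate mix, then NADPH regeneration system added for 1 h. Luciferin detection reagent, 20 min, luminescence read.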

[13] = Caspase-3/7 induction in CHO-K1 cells by small molecules, qHTS cell viability counter screen (AID 1346979); also: nearly all actives have a fitted effect of over 35% in size; also: potency is read from the fitted curve at half-maximal effect
Outline: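 Seeding: 1,500 CHO-K1 cells/well. Rest: 5hr, 37C. Treatment: compounds in DMSO, 16hr. Read: CellTiter-Fluor, 1hr, fluorescence.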

[14] = target: Cytochrome P450 2C9 (Homo sapiens) (UniProt P11712); experiment: Cytochrome P450 Family 2 Subfamily C Member 9 (CYP2C9) small molecule antagonists: luciferase reporter qHTS assay (AID 1671198); also: nearly all actives have a fitted effect of over 50% in size; also: potency is read from the fitted curve at half-maximal effect; as to activity change, negative = inhibition: series mostly up to about 120 µM
Outline: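 Enzyme-substrate mix preincubated with compound 10 min at room temperature; reaction started with NADPH regeneration solution, 1 h 37C. Luminescent luciferin product read after 20 min detection reagent.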

[15] = target: Voltage-gated inwardly rectifying potassium channel KCNH2 (Homo sapiens) (UniProt Q12809); experiment: Human Ether-a-go-go-Related Gene (hERG) channel small molecule antagonists: fluorescence cell-based qHTS assay (AID 1671200)
Outline: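 First, 1000 cells per well are seeded and cultured overnight at 37 C. Next, FluxOR II dye is loaded for 1 h at room temperature, protected from light. After 10 more minutes, stimulus is added and fluorescence is read.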

[16] = target: Cytochrome P450 2C19 (Homo sapiens) (UniProt P33261); experiment: Cytochrome P450 Family 2 Subfamily C Member 19 (CYP2C19) small molecule antagonists: luciferase reporter qHTS assay (AID 1671197); also: nearly all actives have a fitted effect of over 65% in size; also: potency is read from the fitted curve at half-maximal effect; as to activity change, negative = inhibition: series mostly up to about 120 µM
Outline: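 Inhibition of CYP2C19 was scored from loss of luminescence in a P450-Glo proluciferin substrate assay, NADPH-started and run 1 h at 37C, with ketoconazole as positive control.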

[17] = target: Nuclear receptor subfamily 1 group I member 2 (Rattus norvegicus) (UniProt Q9R1A7); experiment: Rat pregnane X receptor (rPXR) activation by small molecules, qHTS assay (AID 1346983); details: rPXR luciferase reporter cells, One-Glo luminescence, 24 h; max activation: hits give high values; also: nearly all actives have a fitted effect of over 20% in size
Outline: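 Luminescent readout (One-Glo luciferase, 30 min room temperature) followed 24 hr compound treatment at 37 C of rPXR cells plated 2,000 per well and preincubated 5hr; qHTS format with compounds delivered in DMSO.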
% is scaled to controls: 0 for no effect and ±100 for the full control effect.

Chain of Cytochrome P450 2D6 (Homo sapiens) (P10635 whole entry, looked up): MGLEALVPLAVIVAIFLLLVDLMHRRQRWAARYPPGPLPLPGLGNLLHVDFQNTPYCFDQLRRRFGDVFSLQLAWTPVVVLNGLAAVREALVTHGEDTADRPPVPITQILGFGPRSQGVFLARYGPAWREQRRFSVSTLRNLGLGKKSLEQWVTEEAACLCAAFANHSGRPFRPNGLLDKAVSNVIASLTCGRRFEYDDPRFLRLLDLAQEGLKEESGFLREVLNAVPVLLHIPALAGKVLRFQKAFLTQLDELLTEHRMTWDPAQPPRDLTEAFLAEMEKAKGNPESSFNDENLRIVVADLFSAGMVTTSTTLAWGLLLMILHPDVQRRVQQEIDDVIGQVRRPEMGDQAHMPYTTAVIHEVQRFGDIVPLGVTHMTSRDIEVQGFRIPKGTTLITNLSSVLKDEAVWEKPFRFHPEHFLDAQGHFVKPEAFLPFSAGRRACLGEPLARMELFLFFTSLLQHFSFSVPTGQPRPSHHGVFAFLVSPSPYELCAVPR
Chain of Cytochrome P450 2C9 (Homo sapiens) (P11712 whole entry, looked up): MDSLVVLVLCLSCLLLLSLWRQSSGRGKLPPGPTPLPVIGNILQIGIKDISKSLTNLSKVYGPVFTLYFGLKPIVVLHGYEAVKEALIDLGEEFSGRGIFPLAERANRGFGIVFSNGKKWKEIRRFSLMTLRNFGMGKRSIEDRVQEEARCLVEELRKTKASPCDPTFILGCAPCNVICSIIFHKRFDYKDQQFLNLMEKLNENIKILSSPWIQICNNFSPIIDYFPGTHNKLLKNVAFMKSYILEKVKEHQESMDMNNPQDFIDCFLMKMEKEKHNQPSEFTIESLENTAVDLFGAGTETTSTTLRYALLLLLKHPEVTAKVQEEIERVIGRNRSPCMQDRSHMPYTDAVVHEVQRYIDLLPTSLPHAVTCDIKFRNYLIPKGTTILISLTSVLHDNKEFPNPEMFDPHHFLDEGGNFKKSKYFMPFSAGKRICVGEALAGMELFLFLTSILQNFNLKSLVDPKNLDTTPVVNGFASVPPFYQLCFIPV
Chain of Cytochrome P450 2C19 (Homo sapiens) (P33261 whole entry, looked up): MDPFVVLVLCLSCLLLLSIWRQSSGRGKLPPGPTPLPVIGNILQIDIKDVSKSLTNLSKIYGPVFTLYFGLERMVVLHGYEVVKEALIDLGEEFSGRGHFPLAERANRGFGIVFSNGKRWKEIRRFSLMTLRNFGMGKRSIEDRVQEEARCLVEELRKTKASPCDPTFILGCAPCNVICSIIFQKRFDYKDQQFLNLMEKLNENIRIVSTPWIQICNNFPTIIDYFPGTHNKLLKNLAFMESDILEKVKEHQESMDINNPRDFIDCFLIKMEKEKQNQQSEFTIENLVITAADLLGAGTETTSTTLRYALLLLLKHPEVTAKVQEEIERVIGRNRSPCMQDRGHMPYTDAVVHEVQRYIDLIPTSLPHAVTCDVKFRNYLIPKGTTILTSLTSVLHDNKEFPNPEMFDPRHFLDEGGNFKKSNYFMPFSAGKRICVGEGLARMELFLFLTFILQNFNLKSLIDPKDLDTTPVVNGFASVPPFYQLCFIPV
Chain of Thyrotropin-releasing hormone receptor (Homo sapiens) (P34981 whole entry, looked up): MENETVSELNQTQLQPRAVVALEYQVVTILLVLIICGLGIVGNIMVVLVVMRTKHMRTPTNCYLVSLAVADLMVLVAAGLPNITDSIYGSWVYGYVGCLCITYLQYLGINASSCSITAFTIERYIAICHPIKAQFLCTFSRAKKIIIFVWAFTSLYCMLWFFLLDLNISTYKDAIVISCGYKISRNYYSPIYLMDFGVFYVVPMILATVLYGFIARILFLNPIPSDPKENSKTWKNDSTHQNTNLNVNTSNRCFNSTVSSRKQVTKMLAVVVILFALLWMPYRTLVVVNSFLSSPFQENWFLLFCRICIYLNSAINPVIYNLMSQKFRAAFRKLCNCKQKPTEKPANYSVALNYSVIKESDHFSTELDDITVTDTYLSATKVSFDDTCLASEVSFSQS
Chain of Cytochrome P450 1A2 (Homo sapiens) (P05177 whole entry, looked up): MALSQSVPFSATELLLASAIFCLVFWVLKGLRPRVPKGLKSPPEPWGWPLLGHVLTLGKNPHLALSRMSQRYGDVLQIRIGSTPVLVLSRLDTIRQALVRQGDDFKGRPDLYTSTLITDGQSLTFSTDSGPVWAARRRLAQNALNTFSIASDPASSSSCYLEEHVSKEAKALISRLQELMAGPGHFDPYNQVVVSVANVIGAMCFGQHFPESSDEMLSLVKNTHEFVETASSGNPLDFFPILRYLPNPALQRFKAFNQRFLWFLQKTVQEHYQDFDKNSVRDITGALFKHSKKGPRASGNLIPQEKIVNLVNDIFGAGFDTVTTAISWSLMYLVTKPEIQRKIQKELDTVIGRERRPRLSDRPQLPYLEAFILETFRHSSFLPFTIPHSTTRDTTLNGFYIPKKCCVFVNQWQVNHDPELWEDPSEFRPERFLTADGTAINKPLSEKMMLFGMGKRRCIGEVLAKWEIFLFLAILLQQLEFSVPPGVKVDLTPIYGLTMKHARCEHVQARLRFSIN
Chain of Voltage-gated inwardly rectifying potassium channel KCNH2 (Homo sapiens) (Q12809 whole entry, looked up): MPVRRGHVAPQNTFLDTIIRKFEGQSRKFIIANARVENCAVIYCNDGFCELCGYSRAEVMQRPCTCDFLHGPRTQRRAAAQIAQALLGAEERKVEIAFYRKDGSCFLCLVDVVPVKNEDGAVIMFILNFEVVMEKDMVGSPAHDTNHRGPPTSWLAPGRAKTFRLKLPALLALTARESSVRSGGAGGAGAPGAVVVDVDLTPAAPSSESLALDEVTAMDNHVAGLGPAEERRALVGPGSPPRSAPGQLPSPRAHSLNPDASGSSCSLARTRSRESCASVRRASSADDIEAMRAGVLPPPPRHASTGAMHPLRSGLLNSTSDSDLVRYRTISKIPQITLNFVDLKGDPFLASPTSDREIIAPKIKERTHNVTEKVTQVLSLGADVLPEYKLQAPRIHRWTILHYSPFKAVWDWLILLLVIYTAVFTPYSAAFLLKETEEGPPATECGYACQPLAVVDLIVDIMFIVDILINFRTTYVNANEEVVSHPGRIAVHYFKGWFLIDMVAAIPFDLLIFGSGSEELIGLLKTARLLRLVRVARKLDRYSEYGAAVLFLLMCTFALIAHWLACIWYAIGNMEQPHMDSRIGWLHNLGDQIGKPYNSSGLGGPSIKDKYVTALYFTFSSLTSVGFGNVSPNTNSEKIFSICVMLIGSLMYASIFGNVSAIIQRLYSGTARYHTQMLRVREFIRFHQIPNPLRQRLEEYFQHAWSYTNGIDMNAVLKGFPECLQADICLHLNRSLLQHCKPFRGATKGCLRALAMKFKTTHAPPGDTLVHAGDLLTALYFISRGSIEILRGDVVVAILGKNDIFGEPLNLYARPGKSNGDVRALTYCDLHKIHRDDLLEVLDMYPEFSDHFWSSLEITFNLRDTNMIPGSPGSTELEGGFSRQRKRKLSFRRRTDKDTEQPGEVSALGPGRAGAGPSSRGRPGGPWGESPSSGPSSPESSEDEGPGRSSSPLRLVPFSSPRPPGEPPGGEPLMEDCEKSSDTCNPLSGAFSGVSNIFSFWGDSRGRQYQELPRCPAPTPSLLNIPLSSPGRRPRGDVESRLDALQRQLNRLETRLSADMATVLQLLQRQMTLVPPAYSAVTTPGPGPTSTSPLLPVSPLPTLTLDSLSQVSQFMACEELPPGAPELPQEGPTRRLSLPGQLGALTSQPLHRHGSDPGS
Chain of Nuclear receptor subfamily 1 group I member 2 (Homo sapiens) (O75469 whole entry, looked up): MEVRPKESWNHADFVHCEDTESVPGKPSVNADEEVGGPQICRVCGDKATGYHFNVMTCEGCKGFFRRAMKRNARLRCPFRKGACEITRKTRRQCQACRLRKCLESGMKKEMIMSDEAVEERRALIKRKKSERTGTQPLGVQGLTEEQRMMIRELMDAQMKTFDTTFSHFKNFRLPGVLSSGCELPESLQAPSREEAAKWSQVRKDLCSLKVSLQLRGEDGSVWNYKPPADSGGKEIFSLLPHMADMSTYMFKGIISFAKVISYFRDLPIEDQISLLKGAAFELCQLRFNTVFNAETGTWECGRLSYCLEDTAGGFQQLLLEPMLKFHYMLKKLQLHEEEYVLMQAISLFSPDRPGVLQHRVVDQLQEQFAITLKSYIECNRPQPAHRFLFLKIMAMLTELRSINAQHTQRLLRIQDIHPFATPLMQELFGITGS
Chain of Nuclear receptor subfamily 1 group I member 2 (Rattus norvegicus) (Q9R1A7 whole entry, looked up): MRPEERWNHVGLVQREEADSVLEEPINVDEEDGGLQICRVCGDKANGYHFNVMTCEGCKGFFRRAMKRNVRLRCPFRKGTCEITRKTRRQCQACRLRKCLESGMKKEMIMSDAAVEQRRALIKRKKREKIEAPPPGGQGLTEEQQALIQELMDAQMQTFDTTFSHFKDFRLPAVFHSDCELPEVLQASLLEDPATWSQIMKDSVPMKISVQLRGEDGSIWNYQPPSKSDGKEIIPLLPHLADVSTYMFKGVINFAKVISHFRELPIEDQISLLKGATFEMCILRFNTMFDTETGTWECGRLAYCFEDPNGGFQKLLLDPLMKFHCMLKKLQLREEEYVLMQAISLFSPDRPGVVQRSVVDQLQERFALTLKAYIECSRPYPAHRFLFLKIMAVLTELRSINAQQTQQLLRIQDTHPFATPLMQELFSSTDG

CCCCCCCCCCCC(=O)Cl
inactive: Potency [1] | Potency [2] | outcome [3] | Potency [4] | Potency [5] | Potency [6] | Potency [7] | Potency [8] | Potency [9] | Potency [10] | Potency [11] | Potency [12]

CCC(=O)OC/C=C(\C)CCC=C(C)C
inactive: Potency [1] | Potency [2] | outcome [3] | Potency [4] | Potency [5] | Potency [6] | Potency [7] | Potency [13] | Potency [8] | Potency [9] | Potency [10] | Potency [11] | Potency [14] | Potency [15]

Cc1cc(Br)ccc1NC(=O)CCl
inactive: Potency [2] | Potency [4] | Potency [5] | Potency [7] | Potency [8] | Potency [15]
active: Potency [1] 27.3 µM | Potency [6] 54.5 µM | Potency [9] 61.1 µM | Potency [10] 3.44 µM | Potency [16] 79.6 µM | Potency [14] 39.9 µM | Potency [12] 11.2 µM

c1ccc(-c2nc3ccccc3[nH]2)cc1
active: Potency [10] 9.69 µM | Potency [11] 31.7 µM | Potency [16] 35.6 µM | Potency [14] 35.6 µM | Potency [12] 7.1 µM
inactive: Potency [1] | Potency [2] | outcome [3] | Potency [4] | Potency [5] | Potency [7] | Potency [8] | Potency [9] | Potency [15]

CN(C)CCOc1ccc(/C(=C(/CCCl)c2ccccc2)c2ccccc2)cc1
active: Potency [1] 57.2 µM | Potency [6] 22.8 µM | Potency [7] 57.2 µM | Potency [13] 51 µM | Potency [8] 51 µM | Potency [9] 57.2 µM | Potency [11] 52.8 µM | Potency [16] 52.8 µM
inactive: Potency [2] | outcome [3] | Potency [4] | Potency [5] | max activation [17] -3.02%

C=C(C)C1CCC(C)CC1O (stereo not drawn)
inactive: Potency [1] | Potency [2] | outcome [3] | Potency [6] | Potency [7] | Potency [13] | Potency [8] | Potency [9] | Potency [10] | Potency [11] | Potency [16] | Potency [14] | Potency [12] | Potency [15]

Cc1cc(C)c(O)c(C(C)(C)C)c1
inactive: Potency [1] | Potency [2] | outcome [3] | Potency [6] | Potency [8] | Potency [9] | Potency [10] | Potency [11] | Potency [15]
active: Potency [12] 31.7 µM

C=C[Si](C)(C)Cl
inactive: activity change, negative = cytotoxicity [1] -13.4% [at 8.39 µM] | viability change, negative = cytotoxic [2] 9.11% [at 6.97 µM] | activation [3] 0.312% [at 6.97 µM] | activity, negative = inhibition [4] 2.56% [at 4.65 µM] | activation [5] 0.0082% [at 5.23 µM] | activity change, negative = cytotoxicity [6] 1.3% [at 8.39 µM] | caspase activation [7] -0.0006% [at 8.39 µM] | caspase-3/7 activation [8] 0.183% [at 8.39 µM] | activity change, negative = cytotoxicity [9] -0.712% [at 8.39 µM] | activation [10] 4.97% [at 8.39 µM] | activity change, negative = inhibition [11] 0.847% [at 10.5 µM] | activity change, negative = inhibition [16] -15.5% [at 10.5 µM] | activity change, negative = inhibition [12] -9.04% [at 10.5 µM]
